Measured values taken from PubChem BioAssay (NCATS).
Results filed as inconclusive are left out. Active and inactive are the calls of the source. Calls come from the whole dose curve; as a rule, active = well fitted inhibition curve with a large enough effect; inconclusive = small, poorly fitted or top-dose-only effect; inactive = flat fitted curve, though single readings scatter.

test system: CRL-7250; experiment: qHTS assay to identify novel small-molecules to repurpose for Merkel cell carcinoma treatment (AID 1296009); settings: MCC and control cell lines, CellTiter-Glo viability, 72 h; at 44.8 µM (top of the series) unless noted; note: nearly all actives have a fitted effect of over 60% in size
Procedure, shortened: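 Cell viability, measured as CellTiter-Glo luminescence, was normalized between DMSO and no-cell wells. The cells had been exposed to 8- or 11-point compound dilutions for 72 hr at 37 degree celsius.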

Row | Structure (SMILES) | outcome
1 | CCN(CC)C(C)CN1c2ccccc2Sc2ccccc21 (centres undefined) | inactive
2 | CC(C(=O)O)c1ccc2c(c1)CC(=O)c1ccccc1S2 (centres undefined) | inactive
3 | Nc1nc2ccc(OC(F)(F)F)cc2s1 | inactive
4 | O=C(O)CCCC[C@@H]1SC[C@@H]2NC(=O)N[C@@H]21 | inactive
5 | C=CCc1ccc(O)c(OC)c1 | inactive
6 | O=C(O)Cn1c(=O)n(Cc2ccc(Br)cc2F)c(=O)c2ccc(Cl)cc21 | inactive
7 | CCCCCCCCCCCCCCCCCC(=O)OCC(O)CO (centres undefined) | inactive
8 | COc1ccc(C(=O)c2ccccc2O)c(O)c1 | inactive
9 | CCN1CCC[C@H]1CNC(=O)c1c(O)c(Cl)cc(Cl)c1OC | inactive
10 | CCCCN(CCCC)CCCOC(=O)c1ccc(N)cc1 | inactive
11 | O=C(CCCl)NCCc1ccccc1 | inactive
12 | CC(C)(C)NCC(O)COc1cccc2c1C[C@H](O)[C@H](O)C2 (some centres undefined) | inactive
13 | CCN1CCCC1CNC(=O)c1cc(S(=O)(=O)CC)c(N)cc1OC (centres undefined) | inactive
14 | COc1c2occc2c(OC)c2c(=O)cc(C)oc12 | inactive
15 | O=C(O)CSCC(=O)NC1CCSC1=O (centres undefined) | inactive
16 | CN(c1nccc(=O)[nH]1)C1CCN(c2nc3ccccc3n2Cc2ccc(F)cc2)CC1 | inactive
17 | CC(C)(Sc1cc(C(C)(C)C)c(O)c(C(C)(C)C)c1)Sc1cc(C(C)(C)C)c(O)c(C(C)(C)C)c1 | inactive
18 | O=C(CO)[C@@H](O)[C@H](O)[C@@H](O)CO | inactive
19 | OCc1ccc(Cl)cc1Cl | inactive
20 | CC(C)(Oc1ccc(C2CC2(Cl)Cl)cc1)C(=O)O (centres undefined) | inactive [at 92 µM]
21 | NCCCCCC(=O)O | inactive
22 | CC(=O)Nc1ccc(/C=N/NC(N)=S)cc1 | inactive
23 | COc1ccc2cc1Oc1cc3c(cc1OC)CC[N+](C)(C)[C@H]3Cc1ccc(cc1)Oc1c(OC)c(OC)cc3c1[C@@H](C2)[N+](C)(C)CC3 | inactive
24 | Nc1ncnc2c1ncn2[C@@H]1O[C@H](COP(=O)(O)O)[C@@H](O)[C@H]1O | inactive
25 | CCCNC(C)C(=O)Nc1c(C)csc1C(=O)OC (centres undefined) | inactive
26 | O=P(O)(O)C(O)(Cn1ccnc1)P(=O)(O)O | inactive [at 17.4 µM]
27 | Cn1c(=O)c2[nH]c(Br)nc2n(C)c1=O | inactive
28 | CCC(C(=O)OCCN(CC)CC)c1ccccc1 (centres undefined) | inactive
29 | Oc1ccc(Cl)c2cccnc12 | inactive
